Results published in PubChem BioAssay (NCATS).
Records with an inconclusive call do not appear. Activity calls are given as the source filed them. Calls follow the shape of the dose curve; as a rule, active = well fitted inhibition curve with a large enough effect; inconclusive = small, poorly fitted or top-dose-only effect; inactive = flat fitted curve, though single readings scatter.
% is scaled to controls: 0 for no effect and ±100 for the full control effect.

These compounds were tested on KB-3-1 (assay: Cytotoxic Profiling of Annotated Libraries Using Quantitative High-Throughput Screening (AID 1296008; also: nearly all actives have a fitted effect of over 60% in size)). Settings: Five cell lines viability, CellTiter-Glo ATP luminescence, 48-72 h; max response: hits give low values.
Outline: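 Cells exposed to compounds for 48 or 72 hr at 37 degrees Celsius. Viability read as ATP-coupled luminescence with CellTiter-Glo after 10 min at room temperature.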
In the case of `S=C=Nc1ccc(N=C=S)cc1`, the max response is reported as -15.9% (inactive).
`O=C1c2ccccc2CN2C(=O)c3ccccc3CN12` was tested, and the max response was 1.75% (inactive).
In the case of `CC(C)CCCCCCc1ccc(O)cc1`, the max response is reported as -10.4% (inactive).
For `ClC(Cl)Cl`, the max response was 3.29% (inactive).
With `CN1C(C(=O)Nc2ccccn2)C(=O)c2sc(Cl)cc2S1(=O)=O` (stereo not given) the max response was 5.88% (inactive).
In the case of `CCOC(=O)c1cc(-c2ccccc2)nc2ccc(C)cc12`, the max response is reported as 3.5% (inactive).
With `Cc1cc(C)c(NC(=O)C[C@H](CC(=O)O)c2cccc3ccccc23)c(C(=O)N2CCC3(CCCC3)CC2)c1` the max response was -2.39% (inactive).
For `C[C@H](O)CN(C)C`, the max response was 10.7% (inactive).
`CC(=O)Oc1cc(C(F)(F)F)ccc1C(=O)O` was tested, and the max response was 0.097% (inactive).
In the case of `COc1ccccc1N1CCN(CCCC(=O)c2ccc(F)cc2)CC1`, the max response is reported as -4.67% (inactive).
For `O=P(O)(O)CP(=O)(O)O`, the max response was -3.6% (inactive).
In the case of `CC(C)[C@@H]1CC[C@@H](C)C[C@H]1OC(=O)c1ccccc1O`, the max response is reported as -4.38% (inactive).
`Cc1ccc(S(=O)(=O)NC(=O)N[C@@H](C)Cc2ccccc2)cc1` was tested, and the max response was 4.03% (inactive).
`CCCCC` was tested, and the max response was 7.19% (inactive).
For `NC(=O)[C@@H]1CCCN1C(=O)[C@H](Cc1cnc[nH]1)NC(=O)[C@@H]1CCC(=O)N1`, the max response was 0.162% (inactive).
With `C[N@+]12CCCC[C@@H]1CCC(=C(c1cccs1)c1cccs1)C2` the max response was -14.7% (inactive).
In the case of `CCCCCCCCCCCC(=O)OCC(O)CO` (stereo not given), the max response is reported as 4.65% (inactive).
With `O=S(=O)(O)CCCS(=O)(=O)O` the max response was 0.835% (inactive).
`Cc1ccc(S(=O)(=O)NCl)cc1` was tested, and the max response was 2.64% (inactive).
In the case of `CSCCC(N)C(=O)O` (stereo not given), the max response is reported as 3.08% (inactive).
`CCN(CC)CCC(=O)N1c2ccccc2Sc2ccc(Cl)cc21` was tested, and the max response was 24.4% (inactive).
For `Nc1nccs1`, the max response was -12.3% (inactive).
In the case of `CCCCCCCCCCCCCCCCCCCCCC(=O)Nc1ccn([C@@H]2O[C@H](CO)[C@@H](O)[C@@H]2O)c(=O)n1`, the max response is reported as 3.81% (inactive).
For `CC1CCC(NC(=O)N(CCCl)N=O)CC1` (stereo not given), the max response was 8.06% (inactive).
`NCC[C@H](O)C(=O)N[C@@H]1C[C@H](N)[C@@H](O[C@H]2O[C@H](CN)CC[C@H]2N)[C@H](O)[C@H]1O[C@H]1O[C@H](CO)[C@@H](O)[C@H](N)[C@H]1O` was tested, and the max response was 4.22% (inactive).
`O=C(O)/C=C/C(=O)Nc1ccc(S(=O)(=O)Nc2nccs2)cc1` was tested, and the max response was -6.18% (inactive).
In the case of `O=C1[O][Bi][O]c2ccccc21`, the max response is reported as -7.6% (inactive).
In the case of `CC1=C(/C=C/C(C)=C/C=C/C(C)=C/C(=O)Oc2c(C)c(C)c3c(c2C)CC[C@@](C)(CCC[C@H](C)CCC[C@H](C)CCCC(C)C)O3)C(C)(C)CCC1`, the max response is reported as -1.1% (inactive).
For `C[C@]12CC[C@@H]3c4ccc(O)cc4CC[C@H]3[C@@H]1CC[C@@H]2OP(=O)(O)O`, the max response was -26.5% (inactive).
With `OCc1ccccc1` the max response was 7.88% (inactive).
For `C[C@@H]1C[C@H]2[C@@H]3CCC4=CC(=O)C=C[C@]4(C)[C@@]3(F)[C@@H](O)C[C@]2(C)[C@@]1(O)C(=O)COC(=O)c1cccc(S(=O)(=O)O)c1`, the max response was 21.4% (inactive).
In the case of `CC(=O)N=c1sc(S(N)(=O)=O)nn1C`, the max response is reported as 21.5% (inactive).
For `CCCCC(CC)COS(=O)(=O)O` (stereo not given), the max response was -16.9% (inactive).
In the case of `O=C(O[C@H]1CN2CCC1CC2)N1CCc2ccccc2[C@@H]1c1ccccc1`, the max response is reported as 8.58% (inactive).
For `CC(C)C[C@@H](NC(=O)[C@@H](O)[C@H](N)Cc1ccccc1)C(=O)O`, the max response was 11% (inactive).
`C[C@H](CCC(=O)O)[C@H]1CC[C@H]2[C@@H]3CC[C@@H]4C[C@H](O)CC[C@]4(C)[C@H]3C[C@H](O)[C@]12C` was tested, and the max response was -0.187% (inactive).
`NCC(O)CC(=O)O` (stereo not given) was tested, and the max response was 3.49% (inactive).
`Cc1cccc(Nc2ncccc2C(=O)O)c1C` was tested, and the max response was 14.2% (inactive).
`OCl` was tested, and the max response was 19.8% (inactive).
For `CCC(C)[C@@H](N)C(=O)O` (stereo not given in full), the max response was 1.62% (inactive).
